Measurements: PMC4336329 (PLoS ONE, 2015)
Hit rate of the full screen: of about 310,000 compounds, about 14,000 (4.5%) showed an effect of 50% or more. The effect is printed as a negative number. This excerpt belongs to a sample that is enriched for strong results.
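Note: peak tail current of the secondary pulse compared with the same well before compound.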

The molecules below were run against human ether-à-go-go-related gene (hERG) potassium channel (human, UniProt Q12809) (assay: primary screen, population patch clamp on CHO cells stably expressing hERG; higher = less effect of the substance).
human ether-à-go-go-related gene (hERG) potassium channel, sequence (Q12809 whole entry, looked up): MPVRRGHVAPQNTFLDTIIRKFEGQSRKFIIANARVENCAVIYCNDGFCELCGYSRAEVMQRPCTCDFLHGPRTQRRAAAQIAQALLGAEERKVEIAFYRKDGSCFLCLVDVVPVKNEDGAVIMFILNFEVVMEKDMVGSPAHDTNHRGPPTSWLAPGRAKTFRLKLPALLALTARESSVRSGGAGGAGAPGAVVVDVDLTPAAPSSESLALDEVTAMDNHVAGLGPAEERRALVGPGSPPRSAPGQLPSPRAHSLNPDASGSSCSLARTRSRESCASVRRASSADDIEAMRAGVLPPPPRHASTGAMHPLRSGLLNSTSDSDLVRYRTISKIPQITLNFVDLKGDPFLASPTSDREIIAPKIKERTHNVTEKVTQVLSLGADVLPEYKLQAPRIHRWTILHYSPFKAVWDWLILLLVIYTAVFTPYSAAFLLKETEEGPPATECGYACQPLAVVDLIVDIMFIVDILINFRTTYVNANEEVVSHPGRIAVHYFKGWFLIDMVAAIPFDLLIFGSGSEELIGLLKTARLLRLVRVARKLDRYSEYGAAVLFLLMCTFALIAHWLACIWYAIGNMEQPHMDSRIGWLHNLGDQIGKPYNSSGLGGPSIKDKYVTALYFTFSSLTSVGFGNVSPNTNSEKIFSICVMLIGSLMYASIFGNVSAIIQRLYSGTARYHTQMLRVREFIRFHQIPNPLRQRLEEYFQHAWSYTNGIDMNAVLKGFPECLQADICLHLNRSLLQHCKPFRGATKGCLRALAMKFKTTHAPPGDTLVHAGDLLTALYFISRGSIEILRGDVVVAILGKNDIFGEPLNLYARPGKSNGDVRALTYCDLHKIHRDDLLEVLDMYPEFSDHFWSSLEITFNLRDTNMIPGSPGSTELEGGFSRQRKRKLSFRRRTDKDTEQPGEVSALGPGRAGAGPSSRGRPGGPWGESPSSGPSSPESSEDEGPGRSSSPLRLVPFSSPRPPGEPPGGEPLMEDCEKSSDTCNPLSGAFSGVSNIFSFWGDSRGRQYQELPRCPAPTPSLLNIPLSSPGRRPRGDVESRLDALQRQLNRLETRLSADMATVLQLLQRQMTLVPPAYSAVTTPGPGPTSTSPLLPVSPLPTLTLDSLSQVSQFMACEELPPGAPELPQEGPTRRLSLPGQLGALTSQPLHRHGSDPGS
`Cc1cc(OCC(=O)Nc2cnn(CCCC(=O)O)c2)ccc1Cl` was tested, and the “hERG current change (%, negative = inhibition) at 10uM” value was 18%.
With `Cc1nc(NCC(c2ccccc2)N(C)C)c2c(C)c(C)sc2n1` (stereo not shown) the “hERG current change (%, negative = inhibition) at 10uM” value was -77.1%.
In the case of `CCNS(=O)(=O)c1ccc(CCC(=O)N2CCN(c3ccccc3)CC2)cc1`, the “hERG current change (%, negative = inhibition) at 10uM” value is reported as -16.8%.
With `Cc1cccc(N2CC(C(=O)Nc3nnc(SCC(=O)Nc4cc(C)on4)s3)CC2=O)c1` (stereo not shown) the “hERG current change (%, negative = inhibition) at 10uM” value was 23%.
With `COc1ccc(-c2nc(CN3CCCCC3c3cccnc3)c(C)o2)c(F)c1` (stereo not shown) the “hERG current change (%, negative = inhibition) at 10uM” value was -35.9%.
In the case of `CC(=NCCCn1ccnc1)C1=C(O)c2ccccc2C1=O`, the “hERG current change (%, negative = inhibition) at 10uM” value is reported as -68%.
With `COc1ccccc1CNC(=O)c1ccccc1C(=O)NC(CC(C)C)C(=O)NCc1ccccc1OC` (stereo not shown) the “hERG current change (%, negative = inhibition) at 10uM” value was 10.6%.
With `CCOC(=O)C1(S(=O)(=O)c2ccc(Cl)cc2)CCN(Cc2ccc(Cl)cc2)CC1` the “hERG current change (%, negative = inhibition) at 10uM” value was 14.7%.
In the case of `Cc1cccc(N2CC(C(=O)O)CC2=O)c1` (stereo not shown), the “hERG current change (%, negative = inhibition) at 10uM” value is reported as -15.2%.
In the case of `CC(CCc1ccc(O)cc1)NCc1ccc(Cl)cc1Cl` (stereo not shown), the “hERG current change (%, negative = inhibition) at 10uM” value is reported as -63.8%.
For `Cc1ccccc1NC(=O)CCN1CCN(C/C=C/c2ccccc2)CC1`, the “hERG current change (%, negative = inhibition) at 10uM” value was -78.9%.
With `COc1ccc(OC)c(/C=N/NC(=O)CCc2n[nH]c(=O)[nH]c2=O)c1` the “hERG current change (%, negative = inhibition) at 10uM” value was 4.8%.
For `CCn1c(SCC(=O)Nc2nncs2)nnc1-c1ccco1`, the “hERG current change (%, negative = inhibition) at 10uM” value was 17.2%.
For `CCOC(=O)C1(Cc2cccc(Cl)c2)CCCN(C(=O)c2cccc(C)n2)C1` (stereo not shown), the “hERG current change (%, negative = inhibition) at 10uM” value was -1.76%.
In the case of `CCC(C)(C)n1nnnc1C(c1cc(OC)ccc1OC)N1CCC(C(N)=O)CC1` (stereo not shown), the “hERG current change (%, negative = inhibition) at 10uM” value is reported as -1.9%.
In the case of `CN1C(=O)C2ON(c3ccccc3)C(c3cccs3)C2C1=O` (stereo not shown), the “hERG current change (%, negative = inhibition) at 10uM” value is reported as -13.6%.
For `Cc1cccc(NC(=O)C2CCC(CNC(=O)[C@@H]3Cc4ccccc4CN3)CC2)c1` (stereo partly shown), the “hERG current change (%, negative = inhibition) at 10uM” value was -2.36%.
In the case of `COc1ccc(C)cc1NC(=O)CCNS(=O)(=O)c1cccc(C(F)(F)F)c1`, the “hERG current change (%, negative = inhibition) at 10uM” value is reported as -27.6%.
`C/C(=N\Nc1ncc(Cl)cc1Cl)c1ccc(OC(F)F)cc1` was tested, and the “hERG current change (%, negative = inhibition) at 10uM” value was -50.2%.
For `O=C(CSc1nncn1-c1cccnc1)N(c1ccccc1)c1ccccc1`, the “hERG current change (%, negative = inhibition) at 10uM” value was 4.28%.
With `CC(=O)Nc1ccc(NC(=O)CN2CCN(c3ccccn3)CC2)cc1` the “hERG current change (%, negative = inhibition) at 10uM” value was 13.3%.
With `Cc1ccccc1-c1nc(CN2CCC(C(=O)N3CCN(c4ccccn4)CC3)CC2)c(C)o1` the “hERG current change (%, negative = inhibition) at 10uM” value was -62%.
In the case of `CCOC(=O)C1CCN(C(=O)CN(c2ccc(OC)c(OC)c2)S(=O)(=O)c2ccccc2)CC1`, the “hERG current change (%, negative = inhibition) at 10uM” value is reported as -14.7%.
With `O=C1c2ccccc2C(=O)N1CC(O)COCc1ccccc1` (stereo not shown) the “hERG current change (%, negative = inhibition) at 10uM” value was 19.4%.
`CCCCn1c(N)c(N(CC(C)C)C(=O)c2ccc(-c3ccc(Cl)cc3)o2)c(=O)[nH]c1=O` was tested, and the “hERG current change (%, negative = inhibition) at 10uM” value was 1.07%.
In the case of `O=C(O)CCC(=O)NC1CCCCC1`, the “hERG current change (%, negative = inhibition) at 10uM” value is reported as 6.89%.
With `Cc1c(Cl)c([N+](=O)[O-])nn1CCCC(=O)Nc1c(Cl)cccc1Cl` the “hERG current change (%, negative = inhibition) at 10uM” value was -8.29%.
With `CCCCn1c(O)c(C(CC)=NCCN2CCCCC2)c(=O)[nH]c1=O` the “hERG current change (%, negative = inhibition) at 10uM” value was -53.6%.
`CCOC(=O)C1(CCOc2ccccc2)CCN(Cc2cccn2-c2ncccn2)CC1` was tested, and the “hERG current change (%, negative = inhibition) at 10uM” value was -76.4%.
With `CC1CCCCC1NC(=O)CN(C)S(=O)(=O)c1cccc2cccnc12` (stereo not shown) the “hERG current change (%, negative = inhibition) at 10uM” value was -0.115%.
In the case of `CCCN1C(=O)COc2ccc(C(=O)c3ccccc3C(=O)O)cc21`, the “hERG current change (%, negative = inhibition) at 10uM” value is reported as 17.7%.
`CC(On1nnc2ccccc21)C(=O)N1CCN(Cc2ccccc2)CC1` (stereo not shown) was tested, and the “hERG current change (%, negative = inhibition) at 10uM” value was 18.2%.
With `O=C(Nc1cc(C(F)(F)F)ccc1-n1cnc2ccccc21)c1ccccc1` the “hERG current change (%, negative = inhibition) at 10uM” value was -32%.
With `CCCN(CC1CC1)C(=O)CCc1nnc(C(OC)c2ccccc2)o1` (stereo not shown) the “hERG current change (%, negative = inhibition) at 10uM” value was -4.58%.
For `COc1ccc(NC(=O)CS(=O)CC(=O)Nc2ccc(OC)c(OC)c2)cc1` (stereo not shown), the “hERG current change (%, negative = inhibition) at 10uM” value was 10.9%.
For `O=C(/C=C/c1ccc(F)cc1)N1CCN(c2ncccn2)CC1`, the “hERG current change (%, negative = inhibition) at 10uM” value was 12.1%.
For `C/C(=N/NC(=O)CCC(=O)Nc1ccc(Br)cc1)c1ccc(Br)cc1`, the “hERG current change (%, negative = inhibition) at 10uM” value was 12.7%.
With `O=C(CN1CCN(Cc2ccc(F)cc2)C1=O)NCc1cccs1` the “hERG current change (%, negative = inhibition) at 10uM” value was -1.62%.
In the case of `Cc1ccc(N2CCN(C(=O)Nc3cccc([N+](=O)[O-])c3)CC2C)cc1` (stereo not shown), the “hERG current change (%, negative = inhibition) at 10uM” value is reported as -78.3%.
In the case of `Cc1ccc(NC(=O)CN(C)C(=S)NC2CC2)cc1`, the “hERG current change (%, negative = inhibition) at 10uM” value is reported as 16.4%.
`COc1ccc(N2CCN(C(=O)c3ccc(CS(=O)(=O)c4ccc(OC)cc4)o3)CC2)cc1` was tested, and the “hERG current change (%, negative = inhibition) at 10uM” value was -64.7%.
In the case of `O=C1C2C3C=CC(C2C(=O)N1C1CCCCC1)C1C(=O)N(C2CCCCC2)C(=O)C31` (stereo not shown), the “hERG current change (%, negative = inhibition) at 10uM” value is reported as 14.7%.
With `CCOC(=O)c1c(C)oc2ccc(OC(=O)c3cccs3)cc12` the “hERG current change (%, negative = inhibition) at 10uM” value was -5.96%.
For `CC(C)C[C@@H](CSc1ccc(Br)cc1)N1CCN(CC(C)C)CCC1=O`, the “hERG current change (%, negative = inhibition) at 10uM” value was -68.6%.
In the case of `CC(NCc1ccc([N+](=O)[O-])cc1)C1COc2ccccc2O1.O=C(O)C(=O)O` (stereo not shown), the “hERG current change (%, negative = inhibition) at 10uM” value is reported as -66.2%.
With `O=C(CCc1nc(-c2ccccc2)no1)NCc1ccccc1CN1CCOCC1` the “hERG current change (%, negative = inhibition) at 10uM” value was -10.5%.
